# Compounds with a hit are over-represented: about 19% of the library has one in this group of screens.
# Pf growth 48h – P. falciparum growth inhibition at 48 hours (one generation); P. falciparum luciferase growth in erythrocytes, 48 h; Potency, µM (highest dose often 28.7 µM), for the others: top-dose activity change, negative = inhibition, actives largely listed as inhibitors; 310,000 compounds, 5.9% hits; also: potency is read from the fitted curve at half-maximal effect; % is scaled to controls: 0 for no effect and ±100 for the full control effect
#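 Luciferase-expressing P. falciparum in infected erythrocytes (2% hematocrit, 0.1% parasitemia final) in RPMI 1640/0.5% Albumax were exposed to compound for 48 hours at 37 C, 5% CO2; growth read as luminescence.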
# CHX counter – counter-screen for Shiga toxin inhibitors: cycloheximide protein synthesis inhibition; cell reporter, cycloheximide protein synthesis inhibition counterscreen; max response, %; 300,000 compounds, 12% hits; in the data active = max response mostly above about 13%, no sharp cut-off; inactive = mostly below about 14%; also: read at 38.3 µM for the half of the compounds with a filed dose; 0% is about no effect
# Shiga inhibitor – blocks Shiga toxin action in Vero cells. 290,000 compounds, 9.2% hits. Vero cells, Shiga toxin protein synthesis inhibition reporter. AID 2315. inhibition, % at 38.7 µM; in the data active = inhibition mostly above about 28%, no sharp cut-off; inactive = mostly below about 43%; also: 0% is about no effect
# Pf growth 96h – P. falciparum growth inhibition at 96 hour, primary screen for plastid delayed-death inhibitors | P. falciparum luciferase reporter growth, 96 h | Potency, µM (highest dose often 28.7 µM), for the others: at the highest dose activity change, negative = inhibition, most hits filed as inhibitors | 320,000 compounds, 6.9% hits | AID 504834; also: potency is read from the fitted curve at half-maximal effect; % is scaled to controls: 0 for no effect and ±100 for the full control effect
#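 96 h incubation, 37 C, 5% CO2, of luciferase-reporter P. falciparum-infected RBCs (2% hematocrit, 0.05% parasitemia final) with test compounds; endpoint luminescence.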
# SARS PLP yeast – blocks SARS-CoV papain-like protease in a yeast assay; AID 485353; 330,000 compounds, 0.19% hits; Potency, µM (series often up to 32.9 µM), without a hit: at the top dose activity, positive = growth rescue, hits mostly activators; S. cerevisiae expressing SARS-CoV PLpro, growth rescue; calls by dose curve; also: potency is read from the fitted curve at half-maximal effect; 0% is about no effect; nearly all actives have a fitted effect of over 55% in size
# AMA1-RON2 inh – inhibitors of Plasmodium falciparum AMA1-RON2 interaction; AlphaScreen AMA1-biotinylated RON2 peptide binding; Potency, µM (top dose mostly 58.2 µM), inactives show top-dose activity change, negative = inhibition, usual class: inhibitors; 360,000 compounds, 0.2% hits; AID 720542;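 also: potency is read from the fitted curve at half-maximal effect; 0% = vehicle wells and -100% = peptide control; nearly all actives have a fitted effect of over 45% in size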
#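 AMA1 (3D7) with his tag at 25 nM final met compounds first, then biotinylated RON2 peptide at 25 nM; detection used donor plus acceptor beads, 10 µg/mL apiece, read by AlphaScreen after 30 min at room temperature.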
# Active calls of the source: *; u = inconclusive; x = not tested or not shown; ! = repeats disagree; [ ] = another dose, or the depositor's remark. Unless noted, calls follow the shape of the dose curve; as a rule, active = well fitted curve in the direction sought with a large enough effect; inconclusive = small, poorly fitted or top-dose-only effect, or another doubt; inactive = no such curve, though single readings can be large; an effect the other way counts as inactive or inconclusive.
SMILES,Pf growth 48h,CHX counter,Shiga inhibitor,Pf growth 96h,SARS PLP yeast,AMA1-RON2 inh
NC(=O)c1cccc(-c2cc(Nc3ccc(OC(F)(F)F)cc3)ncn2)c1,13µM*,13*,26,15µM*,-3%,5%
CCCOC(=O)C1=C(C)NC2=C(C(=O)CCC2)C1c1cccc(OC)c1OC (stereo not drawn),14%,4,-8,8.3µM*,-1%,-1%
COc1ccc(/C=N/N=C/c2ccc(OC)c(OC)c2)cc1OC,3.7µM*,-4,-4,117%,0%,-6%
COc1cc(OC)cc(-c2c(C#Cc3ccsc3)c3cc(-c4ccc(C(N)=O)cc4)ccc3n2C)c1,1.3µM*,x,x,1µM*,4%,-3%
O=C(Nc1cccc(/C=C/c2nc3ccccc3c(=O)[nH]2)c1)c1ccccc1Cl,4%,11*,39,3%,-2%,-1%
O=c1c2ccccc2nc(-c2ccco2)n1-c1ccccc1,u,5,-2,8.3µM*,-14%,-1%
Cc1ccccc1NC(=O)N1CCCC(c2nc(-c3ccc(C(C)C)cc3)no2)C1 (stereo not drawn),-15%,26*,-1,-8%,-6%,-13%
COC(=O)[C@@H]1Cc2c([nH]c3ccccc23)C(C)(C)N1C(=O)CCl,12µM*,18,18,u,-2%,-6%
CC(=O)c1c(C)n(-c2cccc(Cl)c2)c2ccc(O)cc12,-16%,-1,2,2.6µM*,-1%,-6%
COc1cc(/C=C/c2nc3ccccc3c(=O)[nH]2)cc(Cl)c1O,-3%,-3,25,u,13%,-12%
COc1ccc(-c2c(C)sc(NC(=O)c3ccnn3C)c2C#N)cc1,4%,-4,9,-21%,-2%,10%
Cc1ccccc1OC(=O)n1c(=S)oc2cc(Cl)ccc21,21%,16*,43,x,-30%,45%
CC(NC(=O)C(Cc1ccccc1)n1cccc1)c1ccccc1 (stereo not drawn),u,-3,20,-11%,-3%,-5%
Cc1cccc(-c2nnn(Cc3nnc(NC(=O)c4ccccc4)s3)n2)c1,3%,-2,-3,79%,2%,0%
CNC(=O)C1Cc2ccccc2CN1S(=O)(=O)c1cccs1 (stereo not drawn),-2%,-2,-15,22%,-5%,4%[2.32 µM]
CNC(=O)c1nnn(Cc2ccccc2)c1NC(=O)C(F)(F)F,u,-2,10,u,0%,9%
O=C(Nc1nc2ccccc2n1CCN1CCOCC1)c1ccccc1,-28%,10*,18,0%,-4%,35%
CC1(c2ccc([N+](=O)[O-])cc2)NC(=O)N(CC(=O)Nc2cccnc2Cl)C1=O (stereo not drawn),4%,x,x,12µM*,0%,-7%
CCN1C(=O)[C@H]2[C@@H](c3ccc(OC)cc3)N[C@]3(CCCN(Cc4ccc(OC)cc4)C3=O)[C@H]2C1=O,x,x,x,x,x,14%
Cc1ccccc1NC(=O)C1CCCN(c2ncnc3onc(-c4ccc(F)cc4)c23)C1 (stereo not drawn),9.3µM*,-4,14,20%,x,-3%
CCCn1c(NC(=O)C2CCN(C(=O)c3ccccc3C)CC2)nc2ccccc21,12µM*,x,x,u,-1%,68%
COc1ccc(-c2cc(C(F)(F)F)nc(S(=O)(=O)CCCC(=O)Nc3cc(C)on3)n2)cc1OC,u,25*,-1,u,1%,3%
COc1ccc(C2(c3ccc(OC)cc3)NC(=O)N(CC(=O)Nc3ccc(OC)c(OC)c3)C2=O)cc1,6.6µM*,-5,-7,u,1%,-24%
COc1ccccc1NS(=O)(=O)c1cc(NC(=O)CCc2nc3ccccc3c(=O)[nH]2)ccc1C,u,x,x,10µM*,-1%,-15%
O=C(COc1ccc(C(=O)NCC2CCCO2)cc1)Nc1cccc(C(F)(F)F)c1 (stereo not drawn),u,x,x,u,3%,-22%
COc1ccc(CNC(=O)CN2C(=O)CCSc3ccc(S(=O)(=O)N4CCCC4)cc32)cc1,-20%,-2,-11,-14%,-2%,-7%
O=C(CC1CC1)N[C@@H]1CC[C@@H](CCNS(=O)(=O)c2ccc(F)cc2)O[C@@H]1CO,x,x,x,x,x,-5%
O=c1oc2ccccc2cc1-c1ccccc1,49%,30*,42,-6%,-1%,19%
Cc1ccc(Nc2nc(-c3ccc(F)cc3)cs2)nc1,209%,53*,77*,31%,0%,-2%

# Compound activity from PubChem BioAssay.
